Screening data from PubChem BioAssay.
A selection: hits, their analogues and other compounds. The true share with any hit is near 0.63%.
GAA glycogen: GAA glycogen-cleavage inhibition or activation. P10253. AID 2100. 300,000 tested, 0.38% active. recombinant GAA, glycogen substrate, Amplex Red glucose oxidase fluorescence. Potency, µM (series often up to 76.4 µM), without a hit: at the top dose activity change, negative = inhibition, most hits filed as inhibitors;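 further: 0% = full enzyme reaction and -100% = no-enzyme basal signal; the screen sought inhibitors and activators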
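Recombinant human enzyme (4 nM); glycogen substrate; 37 C, 40 min, pH 5.0. Readout: coupled glucose oxidase/Amplex Red fluorescence.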
GALK inhibitor: blocks human galactokinase activity; AID 1868; Purified GALK, Kinase-Glo residual ATP luminescence; 270,000 tested, 0.007% active; Potency, µM (top dose mostly 57.5 µM), inactives show at the top dose activity change, negative = inhibition, hits mostly inhibitors
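The enzyme phosphorylates galactose (100 uM) using ATP (35 uM); inhibition is detected as higher residual ATP, quantified by bioluminescence after 1 h reaction at room temperature, pH 8.0.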
GAA inhib: inhibitors of human lysosomal alpha-glucosidase. P10253. purified human GAA, 4-MU-alpha-glucoside fluorescence. Potency, µM (titrated, usually from 76.9 µM), for inactives: at the top dose activity change, negative = inhibition, most hits filed as inhibitors. 200,000 tested, 0.005% active. AID 1466;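 further: plate controls were uninhibited enzyme wells for no effect and no-enzyme background for full effect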
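Human enzyme at 4 nM with 400 uM 4-methylumbelliferyl-alpha-D-pyranoside, citrate/phosphate buffer pH 5.0, 0.005% Tween-20, 20 min at room temperature. Compounds up to 77 uM. 4-MU fluorescence (Ex 365/Em 440) read after NaOH/glycine stop; AC50 from Hill fit.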
PKM2 act: activators of human pyruvate kinase M2; Potency, µM (top dose mostly 57.5 µM), without a hit: at the top dose activation, actives largely listed as activators; AID 1631; purified PKM2, Kinase-Glo ATP luminescence, activation; response scale: 0% is enzyme alone, no compound; 260,000 tested, 0.34% active; further: nearly all actives have a fitted effect of over 55% in size
Target sequence (P14618 whole entry, looked up): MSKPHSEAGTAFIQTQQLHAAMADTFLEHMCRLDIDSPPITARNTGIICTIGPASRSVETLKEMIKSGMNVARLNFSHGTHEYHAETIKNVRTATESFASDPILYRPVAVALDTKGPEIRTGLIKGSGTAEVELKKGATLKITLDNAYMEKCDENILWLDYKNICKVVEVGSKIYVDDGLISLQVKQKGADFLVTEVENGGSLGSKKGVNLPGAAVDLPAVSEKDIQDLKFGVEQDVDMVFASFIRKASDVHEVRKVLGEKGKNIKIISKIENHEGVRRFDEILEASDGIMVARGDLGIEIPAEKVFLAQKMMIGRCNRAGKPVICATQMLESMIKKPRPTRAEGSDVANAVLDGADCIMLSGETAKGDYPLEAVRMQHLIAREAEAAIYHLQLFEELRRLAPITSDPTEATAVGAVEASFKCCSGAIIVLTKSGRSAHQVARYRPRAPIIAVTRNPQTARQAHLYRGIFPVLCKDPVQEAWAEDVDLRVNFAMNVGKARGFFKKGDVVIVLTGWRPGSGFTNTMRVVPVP
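Purified hPK-M2 (>95%) run at intermediate activity with 0.1 mM ADP and 0.5 mM PEP in 50 mM imidazole pH 7.2, KCl, MgCl2; 1 h room temperature. ATP formed read by Kinase-Glo luminescence; normalized to uninhibited and no-enzyme controls.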
GAA spleen mod: inhibits or activates alpha-glucosidase in human spleen homogenate; human spleen homogenate, 4-MU-alpha-glucoside fluorescence; Potency, µM (series often up to 79.9 µM), inactives show at the highest dose activity change, negative = inhibition, most hits filed as inhibitors; P10253; 240,000 tested, 0.006% active; AID 2112;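 further: 0% = enzyme with vehicle and -100% = no enzyme basal signal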
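Human spleen homogenate (1 ug) incubated with compounds and 1 mM 4-methylumbelliferyl-alpha-D-glucopyranoside in pH 5.0 citrate/phosphate buffer, 37 C, 40 min. Stopped at pH 10; 4-MU fluorescence (Ex 365/Em 440 nm); AC50 by Hill fit.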
The depositor's hits bear a star; ? = inconclusive; . = no result shown; [ ] = another dose, or the depositor's remark. The call rests on the fitted dose curve; in most records, active means well fitted curve in the direction sought with a large enough effect; inconclusive means small, poorly fitted or top-dose-only effect, or another doubt; inactive means no such curve, though single readings can be large; an effect the other way counts as inactive or inconclusive. Unless noted, on the % scale 0 is the no-effect control and ±100 the full control effect; potency means the concentration at half of the fitted maximal effect.

SMILES | GAA glycogen | GALK inhibitor | GAA inhib | PKM2 act | GAA spleen mod
CCN(CC)CCOC(=O)c1ccc(NC(=O)c2cc3c(=O)n(CC)c4ccccc4c3s2)cc1 | -5%[76.3 µM] | . | . | . | .
CC(=O)Nc1ccc(S(=O)(=O)N2CCN=C2SCc2cccnc2)cc1 | 4% | 0% | 1% | 16µM* | 4%
Cc1cccc(Nc2nc(-c3ccc(O)cc3O)cs2)n1 | 40µM* | -10% | . | -2%[11.5 µM] | .
Cc1ccc(/C=N/Nc2ccc(Cl)nn2)cc1 | 3% | -1% | . | -4% | 6%
Cc1cc(C)nc(SCC(=O)Nc2ccc(S(=O)(=O)Nc3ncccn3)cc2)n1 | 3.5µM* | 1% | 8% | -19% | -6%
O=C(CSc1ncn[nH]1)Nc1ccc([N+](=O)[O-])cc1Br | -2% | 2% | 1% | 7.1µM* | 4%
CC(=O)Nc1ccc(NC(C)=O)s1 | 8.9µM* | 0% | 2% | ? | -8%
CC1=C(C(=O)Nc2ccccc2)C(c2ccccc2[N+](=O)[O-])NC(=O)N1 (centres undefined) | -6% | -2% | 3% | 7% | 0%
O=S(=O)(Nc1ccc2ccccc2n1)c1ccc2c(c1)CCO2 | 3% | 1% | -3% | 11µM* | 5%
CCn1c(SCc2nc3ccccc3c(=O)[nH]2)nc2ccccc2c1=O | 7% | -1% | -4% | -3% | 4%
Cn1c(Cn2cnc(Cl)c2Cl)nc2ccccc21 | -3% | 11% | -9% | 25µM* | -8%
NS(=O)(=O)c1ccc(NC(=O)CSc2ccccn2)cc1 | ? | -1% | -3% | 28µM* | 5%
O=C1CC(c2nc3ccccc3n2CCCOc2ccccc2)CN1c1ccc(F)cc1 (centres undefined) | 5%[76.3 µM] | . | . | . | .
COc1ccc(OC)c(N=C2C(=O)Nc3ccccc32)c1 | 31µM* | -3% | ? | 1% | -2%
COc1cc(C(=O)Nc2ccc(-c3cc(C(F)(F)F)nn3-c3ccccc3)cc2)cc(OC)c1OC | -19%[76.3 µM] | . | . | . | .
COC1=C/C(=C/c2c(N)n3c(nc2=O)sc2cc(S(C)(=O)=O)ccc23)C=CC1=O | 2% | -3% | . | -13% | -2%
CC(C)(C)c1ccc(C(=O)c2c[nH]c(C(=O)O)c2)cc1 | 28% | 1% | 1% | 32µM* | -2%
CCOc1ccc2oc(=O)cc(CN3CCN(c4ccc(OC)cc4)CC3)c2c1 | -4%[76.3 µM] | . | . | . | .
Cc1ccc(-c2cc(C(=O)N3CCN(c4ccc(F)cc4)CC3)c3ccccc3n2)o1 | 7% | -2% | 7% | ? | -4%
O=C(NCC(c1cccnc1)N1CCc2ccccc21)c1ccc(F)c(F)c1 (centres undefined) | -9%[76.3 µM] | . | . | . | .
O=C(c1ccccc1)N1N=C(c2ccccc2)CC1c1ccccc1O (centres undefined) | -8% | 8% | -8% | 0% | 5%
COCCNS(=O)(=O)c1ccc2c(c1)Cc1cc(S(=O)(=O)NCCOC)ccc1-2 | -1%[76.3 µM] | -1% | . | 26% | .
Cc1ccc(-c2nnc(SCC(=O)N/N=C/c3ccccc3C(=O)O)n2-c2ccc(Cl)cc2)cc1 | -3% | -3% | . | 28µM* | -9%
CCCN1C(=O)c2[nH]nc(-c3ccccc3O)c2C1c1cccc(OCc2ccccc2)c1 (centres undefined) | 2%[76.3 µM] | . | . | . | .
CCOc1ccc(Nc2nc(Cc3nnc(SCC(=O)NCC4CCCO4)n3C)cs2)cc1 (centres undefined) | 11µM* | 4% | -3% | -1% | -8%
SMILES | GAA glycogen | GALK inhibitor | GAA inhib | PKM2 act | GAA spleen mod
CN(N)c1nc(C(F)(F)F)nc2ccccc12 | 11µM* | -2% | 0% | 2% | -18%
CCOc1ccc(CCNC(=O)Cn2ncc3c([nH]c4ccccc43)c2=O)cc1OCC | -4%[76.3 µM] | . | . | . | .
Nc1nc(SCC(=O)Nc2ccc([N+](=O)[O-])cc2Br)n[nH]1 | 9% | -2% | -1% | 3.2µM* | 3%
CCOC(=O)c1c(/N=C/c2ccc(O)cc2O)sc2c1CCC2 | 35µM* | 2% | 2% | 0% | -12%
Cc1sc2nc(CN3CCN(c4ccc(O)cc4)CC3)[nH]c(=O)c2c1C | 16µM* | 1% | . | 1.3µM* | 3%
CCC1CCCCN1C(=O)CSc1nc(-c2ccc(OC)cc2)cc(C(F)(F)F)n1 (centres undefined) | -11%[76.3 µM] | . | . | . | .
